In PubChem BioAssay AID686979 (National Center for Advancing Translational Sciences (NCATS), 2013):
“And” between values parts separate entries of the source, which are not always exact repeats. Identical values can stand only once. Screen size: about 420,000 compounds; about 50,000 (12%) were called active. Not shown: some 26% with an inconclusive outcome. Calls follow the shape of the dose curve; as a rule, active = well fitted inhibition curve with a large enough effect; inconclusive = small, poorly fitted or top-dose-only effect; inactive = flat fitted curve, though single readings scatter. The list comes from a sample in which actives are over-represented; it also holds similar structures and randomly drawn compounds. Where a call stands in place of a potency, no number is given.

Test: qHTS for Inhibitors of human tyrosyl-DNA phosphodiesterase 1 (TDP1): qHTS in cells in presence of CPT; also: nearly all actives have a fitted effect of over 55% in size
Conditions: chicken DT40 Tdp1-/-;hTDP1 cells + 20 nM CPT, ATP luminescence, 48 h; series mostly up to 46.2 µM
How it was run: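 Chicken DT40 Tdp1-/- cells stably complemented with human TDP1 were seeded at 400 cells/well in medium containing 20 nM camptothecin, exposed to pin-transferred compounds, and grown at 37 °C for at least 48 hr. Viability was read as ATP luminescence.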
Potency is read from the fitted curve at half-maximal effect.

Structure (SMILES) | Potency
COc1ccc(CCNC(=O)CSc2nc3[nH]ncc3c(=O)n2-c2cccc(C(F)(F)F)c2)cc1OC | inactive
Cc1ccc(C)c(NC(=O)C2CCCN2C(=O)OC(C)(C)C)c1 (configuration not stated) | inactive
O=C(NCCc1ccc(Cl)cc1)C1CC(=O)N(C2CCCCC2)C1 (configuration not stated) | inactive
Cn1c(C(=O)O)ccc1S(=O)(=O)N(Cc1ccccc1)Cc1ccccc1 | inactive
CCOc1ccc(S(=O)(=O)N(CC(=O)O)c2ccccc2)cc1 | inactive
CCOc1ccc(NC(=O)CN(C)C(=O)Cc2sc(C)nc2-c2ccc(F)cc2)cc1OCC | inactive
CCOC(=O)c1nnn2c3ccccc3c(=O)n(C)c12 | inactive
CC(C)c1ccc(Cn2c(COc3ccccc3)nc3ccccc32)cc1 | 18.4 µM (active)
COC(=O)/C=C\C(=O)Nc1cccc([N+](=O)[O-])c1 | 1.03 µM (active)
CC(=O)Nc1ccc(SCC(=O)NC(=O)c2ccc(Cl)cc2)cc1 | inactive
O=C(c1ccncc1)N1CCN(c2ccc3ccccc3n2)CC1 | inactive
Cc1nc2ccccc2c(=O)n1NC(=O)c1ccc(Cl)c([N+](=O)[O-])c1 | inactive
CN1CCN(S(=O)(=O)c2ccc(N3CCN(c4ccccc4O)CC3)c([N+](=O)[O-])c2)CC1 | 23.1 µM (active)
CCNc1ncc2nc(CCc3ccccc3)c(=O)n(-c3ccc(OC)cc3)c2n1 | inactive
CN1CCN(c2ccc(S(=O)(=O)N3CCOCC3)cc2NC(=O)CCc2ccccc2)CC1 | inactive
COc1cc(CNCc2ccc(OC)c3ccccc23)cc(OC)c1OC | 9.2 µM (active)
CN(c1ccccc1)S(=O)(=O)c1ccc(C(=O)NCCc2ccccc2)cc1 | inactive
CCCc1cc(C(=O)Nc2ccc(Cl)cn2)cs1 | inactive
COc1ccc(NC2CCCN(C(=O)c3ccccc3-c3ncc[nH]3)C2)cc1 (configuration not stated) | inactive
Cc1ccc(C)c(NC(=O)c2ccc3nccnc3c2)c1 | inactive
C[C@H]1CC[C@]2(O[C@@H](CCO)C[C@@H](O)[C@@H]2O)O1 | inactive
O=C(Nc1ncc2c(n1)-c1ccccc1OC2)c1ccc(Cl)cc1 | inactive
COc1cccc(NC(=O)c2ccc(S(=O)(=O)N(C)C)cc2)c1 | inactive
COc1cccc2cc(C(=O)N3CCN(C(=O)c4ccccc4)CC3)c(=O)oc12 | inactive
C/C(=C/C(=O)N1CCN(C)CC1)C(=O)O | inactive

Structure (SMILES) | Potency
CC1=NN(C(N)=S)C(=O)C1N=Nc1cc(Cl)ccc1Cl (configuration not stated) | inactive
CCOC(=O)C1CCN(Cc2ccc(-c3ccccc3)cc2)CC1 | inactive
CCSc1nnc(NC(=O)c2ccc(C)cc2)s1 | inactive
O=C(CSc1nnc(Cc2ccccc2)n1-c1ccccc1)N1CCOCC1 | inactive
N/C(=N\OC(=O)/C=C/c1ccccc1)c1ccc(Br)cc1 | inactive
COc1ccc(N2C(=O)CC(Sc3n[nH]c(-c4ccc(C)cc4)n3)C2=O)cc1 (configuration not stated) | 2.91 µM (active)
Cc1ccc(CNC(=O)C2(C(F)(F)F)C/C(=C\Cc3ccccc3)CCCO2)o1 (configuration not stated) | 16.4 µM (active)
COCCN1C2=C(COC(C)(C)C2)C(=S)NC1c1ccccc1 (configuration not stated) | inactive
Cc1ccccc1-n1nnnc1SCCCC(=O)c1ccc(F)cc1 | inactive
CCc1ccc(N2CC(C(=O)N3CCCCCC3)CC2=O)cc1 (configuration not stated) | inactive
S=c1[nH]c(-c2cccs2)cn1-c1ccccc1 | inactive
CCCc1ccc(C(=O)COC(=O)CN2C(=O)NC3(CCCCC3C)C2=O)cc1 (configuration not stated) | inactive
O=C(Cc1ccccc1)Nc1c(Cl)ccc2nsnc12 | inactive
COc1ccc(CCC(=O)c2ccc(OC)cc2)cc1 | inactive
ONC(=Nc1ccc(Cl)cc1)c1ccccc1Cl | inactive
CCn1ccnc1CN(C)C(=O)c1cc(COc2ccc(-n3cncn3)cc2)on1 | inactive
COC(=O)c1ccc(N2CCOCC2)c(NC(=O)c2ccc(Br)o2)c1 | inactive
Oc1ccc(/C=N/Nc2nc(-c3ccccc3F)nc3ccccc23)c(O)c1 | 5.8 µM (active)
c1ccc(-c2cc(-c3ccccc3)[nH]n2)cc1 | inactive
Cn1c(=O)cc(OCC(=O)N2CCN(c3ccccc3)CC2)c2ccccc21 | inactive
O=c1/c(=C/c2ccc(CNS(=O)(=O)c3ccccc3)o2)sc2n1CCN=2 | inactive
CC(C)(Oc1ccc(Cl)cc1)C(=O)OCC(=O)NCCc1ccc(S(N)(=O)=O)cc1 | inactive
O=S(=O)(c1ccccc1)c1nc(-c2ccccc2)oc1NCCCN1CCOCC1 | inactive
CCOc1ccc(S(=O)(=O)N2CCCCC2)cc1NC(=O)CN1CCCC1c1cccs1 (configuration not stated) | 3.66 µM (active)
O=C(Cn1c(=O)n(-c2ccc(F)cc2)c(=O)c2sc3ccccc3c21)NC1CCCC1 | inactive

Structure (SMILES) | Potency
CCOC(=O)c1cc(-c2nnc(-c3cc(OC)c(OC)c(OC)c3)o2)c(C)nc1C | 16.4 µM (active)
COCC1CCN(C(=O)C2CCC(=O)N(CC3CCCCC3)C2)CC1 (configuration not stated) | inactive
O=S(=O)(NC1CC1)c1ccc(Cl)cc1 | inactive
Cc1ccc(-n2c(C)cc(C(=O)CSc3nnc4ccccn34)c2C)cc1 | 23.1 µM (active)
O=C(COC(=O)CNS(=O)(=O)c1ccc(F)c(F)c1F)NC1CCCC1 | inactive
Cc1ccc(/C=N/NC(=S)Nc2cccc(S(=O)(=O)N(C)C)c2)o1 | 4.61 µM (active)
N#CC1=C(N)Oc2c(ccc3cccnc23)C1c1ccncc1 (configuration not stated) | inactive
O=S(=O)(NCC(c1ccco1)N1CCOCC1)c1cc(F)ccc1F (configuration not stated) | inactive
CC(=O)N1CCc2cc(Br)cc(S(=O)(=O)CCC(=O)NCCc3ccc(Cl)cc3)c21 | inactive
Cc1ccc(S(=O)(=O)N2CCC(Oc3ccc(-n4cnnn4)cc3)CC2)cc1 | inactive
COC(=O)Cc1[nH]n(-c2nc3ccccc3s2)c(=O)c1C(C)=Nc1ccc(OC)cc1 | 5.17 µM (active)
O=C(CN1CCN(c2ccccn2)CC1)Nc1ccc(Br)cc1 | inactive
CCCC(=O)N1CCC1(C)C(=O)NS(=O)(=O)c1ccc(Cl)cc1 (configuration not stated) | inactive
COc1cccc(NC(=O)COc2cc(C)cc3oc(=O)cc(C)c23)c1 | inactive
Cc1ccc(OCC(=O)Nc2ccc3oc(=O)ccc3c2)cc1C | inactive
O=C(Cc1ccc(Cl)cc1)Nc1ccc2nn(-c3ccc(Cl)cc3)nc2c1 | inactive
Cc1ccccc1NCC(=O)N/N=C\c1ccc([N+](=O)[O-])s1 | 8.2 µM (active)
CC(=O)Nc1ccccc1Sc1ccc2c3c(cccc13)C(=O)N(c1ccc(C)cc1)C2=O | 11.6 µM (active)
COc1ccc([N+](=O)[O-])cc1N(CC(=O)Nc1ccccc1C(=O)N1CCOCC1)S(C)(=O)=O | inactive
Cc1cc(Oc2ccc(Cl)cc2)nc(SCC(=O)c2ccccc2)n1 | 23.1 µM (active)
CCOc1cccc2cc(C(=O)OCC(=O)Nc3c(C)cccc3CC)c(=O)oc12 | inactive
Cc1ccc(S(=O)(=O)N(Cc2ccc(Cl)cc2)c2ccccc2C(=O)NCc2cccnc2)cc1 | 18.4 µM (active)
CC1(C(=O)NS(=O)(=O)c2ccc(C#N)cc2)CCN1C(=O)CC1CCCC1 (configuration not stated) | inactive
COc1ccccc1OCC(=O)Nc1ccccc1C(=O)NC1CC1 | inactive
C[C@H]1CN([C@@H](C)CO)C(=O)c2cc(-c3cccc(F)c3)cnc2O[C@@H]1CN(C)S(C)(=O)=O | inactive

Structure (SMILES) | Potency
NS(=O)(=O)c1cccc(NC(=O)COC(=O)c2cc([N+](=O)[O-])ccc2N2CCCC2)c1 | inactive
CC(C)OCC(O)CN1CCN(C(c2ccccc2)c2ccccc2)CC1 (configuration not stated) | inactive
CCOC(=O)c1sc(N)c(C#N)c1COC(=O)C1=COCCO1 | inactive
Cc1ccccc1CN1C(=O)CSCC1(C)C(=O)Nc1c(C)cccc1C (configuration not stated) | inactive
Cc1cccc(-c2nc3ccccc3c(=O)n2NC(=O)Cc2ccc(Cl)cc2)c1 | inactive
Cc1ccc(S(=O)(=O)n2cnc3ccccc32)c(C)c1 | inactive
COc1cc(C(=O)NCC(=O)N2CC=C(c3ccccc3)CC2)cc(OC)c1OC | 16.4 µM (active)
O=C1N(c2ccc(Cl)cc2)C(c2ccc(Cl)cc2)N2CCCN12 (configuration not stated) | inactive
Cc1ccc(S(=O)(=O)N2CCCC2C(=O)OCc2nc3sc(C)c(C)c3c(=O)[nH]2)cc1 (configuration not stated) | inactive
Oc1c(Cl)cc(Cl)c(Cl)c1Cc1c(O)c(Cl)cc(Cl)c1Cl | 4.73 µM (active) and 23.1 µM (active) and 3.26 µM (active)
CCCCNC(=O)C1CCC(=O)N1CCc1ccccc1 (configuration not stated) | inactive
CCOCCCNCc1ccc(OCc2ccc(F)cc2)c(OC)c1 | inactive
O=C(O)c1c(NC(=O)N2CCCC2)sc2c1CCCC2 | inactive
COC(=O)c1ccc(CN2C(=O)C(Cc3ccccc3)ON=C2c2ncccc2C)o1 (configuration not stated) | inactive
CCOc1c2ccc(C(=O)NCc3ccc4c(c3)OCO4)cc2nn1C | inactive
CC1(C(=O)NCc2ccccc2)CN(S(C)(=O)=O)CC(=O)N1CC(F)(F)F (configuration not stated) | inactive
CCOC(=O)C1(CCOC)CCN(Cc2cc3ccccc3s2)CC1 | 18.4 µM (active)
N#CCSc1nc2c(c(=O)n1Cc1ccccc1)C1(CCCC1)Cc1ccccc1-2 | 16.4 µM (active)
CC(=O)O[C@H]1CC[C@@]2(C)C(=CC[C@@H]3[C@@H]2CC[C@]2(C)C(c4cccnc4)=CC[C@@H]32)C1 | inactive
CCOc1ccc(NC(=O)C(=O)NCCc2csc3nc(-c4ccccc4F)nn23)cc1 | inactive
CCOc1ccc(NC(=O)CC(Cc2ccc(Cl)cc2)C(=O)O)cc1 (configuration not stated) | inactive
Cc1ccc2nc(-c3ccc(O)cc3)c(Nc3ccc4c(c3)OCO4)n2c1 | 23.1 µM (active)
